CHO-K1 Ca ag – nonselective activator or artifact in parental CHO-K1 cells; Fluo-8 calcium fluorescence; scaled to maximal ATP response, vehicle zero; activation, % at 3 µM; hit rate 0.48% among 360,000; AID 602248; in the data active = activation above about 15%;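 note: untransfected CHO-K1 host cells lacking M1 receptor as counterscreen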
CHO-K1 Ca antag – nonselective inhibitor or artifact in parental CHO-K1 cells. hit rate 0.6% among 360,000. inhibition, % at 3 µM. ATP-induced calcium, Fluo-8 fluorescence;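 active = inhibition above a per-plate cutoff, the plate's mean sample inhibition plus 3 SD, cut at about 24% in these data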
CHRM1 agonist – human M1 muscarinic receptor agonism; CHO-K1 hM1, Fluo-8 calcium fluorescence, agonist mode; 0% DMSO, 100% acetylcholine EC100; AID 588814; activation, % at 3 µM; hit rate 0.33% among 360,000;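 active = activation above the run's mean compound activation plus 3 SD, cut at about 16% in these data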;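 note: peak over basal fluorescence ratio within a 140 s kinetic read after compound addition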
Target sequence (P11229 whole entry, looked up): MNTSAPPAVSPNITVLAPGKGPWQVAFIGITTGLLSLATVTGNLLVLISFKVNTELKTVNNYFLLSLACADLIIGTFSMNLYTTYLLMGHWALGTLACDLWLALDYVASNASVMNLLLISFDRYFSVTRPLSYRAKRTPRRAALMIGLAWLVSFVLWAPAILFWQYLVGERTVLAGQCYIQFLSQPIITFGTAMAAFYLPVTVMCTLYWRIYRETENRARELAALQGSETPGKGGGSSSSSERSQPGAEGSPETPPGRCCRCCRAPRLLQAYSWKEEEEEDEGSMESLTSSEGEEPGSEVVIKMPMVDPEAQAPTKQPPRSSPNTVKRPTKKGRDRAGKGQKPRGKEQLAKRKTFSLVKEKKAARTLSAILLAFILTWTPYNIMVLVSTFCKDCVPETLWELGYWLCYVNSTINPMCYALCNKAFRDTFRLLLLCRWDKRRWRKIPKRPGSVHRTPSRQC
M1 PAM parental – M1 PAM counterscreen hit in parental CHO-K1 cells; ATP EC20, Fluo-8 calcium fluorescence; 0% at ATP EC20, 100% at ATP max; activation, % at 3 µM; hit rate 0.02% among 360,000;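 active = activation above the run cutoff, the mean activation of all test compounds plus 3 SD, cut at about 40% in these data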;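 note: peak over basal fluorescence ratio in a 140 s read after ATP addition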
CHRM1 antagonist – blocks human M1 muscarinic receptor; CHO-K1 hM1, Fluo-8 calcium fluorescence, ACh EC80 antagonist; inhibition, % at 3 µM; hit rate 1.3% among 360,000; AID 588852;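 active = percent inhibition above its own plate's cutoff, namely the mean of that plate's compound wells plus 3 SD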;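 note: peak over basal fluorescence ratio during 140 s after agonist addition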
M1 PAM – potentiates human M1 receptor response to acetylcholine | hit rate 0.088% among 360,000 | activation, % at 3 µM | CHO-K1 hM1, Fluo-8 calcium fluorescence, ACh EC20; 0% = ACh EC20, 100% = maximal ACh | P11229; in the data active = activation above about 19%, passing the limit was not always enough
A number is an active result. A selection: hits, their analogues and other compounds. The true share with any hit is near 2.3%.

What do the screens show for `CNC(=O)C[C@H]1C(=O)N(CCc2ccccc2)C[C@@H]1CSC`?
CHO-K1 Ca ag: inactive; CHO-K1 Ca antag: inactive; CHRM1 agonist: inactive; M1 PAM parental: inactive; CHRM1 antagonist: inactive; M1 PAM: inactive

Results for C=CCOc1ccc(/C=C/C(=O)OCC(=O)N(C)CC(=O)Nc2ccccc2Cl)cc1 ?
CHO-K1 Ca ag: inactive; CHO-K1 Ca antag: 24.3; CHRM1 agonist: inactive; M1 PAM parental: inactive; CHRM1 antagonist: inactive; M1 PAM: inactive

What do the screens show for `N#Cc1ccc(NC(=O)Nc2ccc(Cl)cc2)cc1`?
CHO-K1 Ca ag: inactive; CHO-K1 Ca antag: 26; CHRM1 agonist: inactive; M1 PAM parental: inactive; CHRM1 antagonist: 32; M1 PAM: inactive

What do the screens show for `CC(OC(=O)C1CC1)C(=O)Nc1ncc(Cl)cc1Cl` (centres undefined)?
CHO-K1 Ca ag: inactive; CHO-K1 Ca antag: inactive; CHRM1 agonist: inactive; M1 PAM parental: inactive; CHRM1 antagonist: inactive; M1 PAM: inactive

How did O=C(NC1CCCCC1)C(=O)c1c[nH]c2ccccc12 do in these assays?
CHO-K1 Ca ag: inactive; CHO-K1 Ca antag: inactive; CHRM1 agonist: inactive; M1 PAM parental: inactive; CHRM1 antagonist: inactive; M1 PAM: inactive

How did COc1ccc(C(=O)NC(=S)NNC(=O)c2c(-c3ccccc3)noc2C)cc1OC do in these assays?
CHO-K1 Ca ag: inactive; CHO-K1 Ca antag: inactive; CHRM1 agonist: inactive; M1 PAM parental: inactive; CHRM1 antagonist: inactive; M1 PAM: inactive

Results for CC(CCc1ccc(O)cc1)NCCC(c1ccccc1)c1ccccc1 (centres undefined) ?
CHO-K1 Ca ag: inactive; CHO-K1 Ca antag: inactive; CHRM1 agonist: inactive; M1 PAM parental: inactive; CHRM1 antagonist: 45.3; M1 PAM: inactive

Results for O=C(c1cccc(S(=O)(=O)N2CCN(c3ccc(F)cc3)CC2)c1)N1CCCC(C(F)(F)F)C1 (centres undefined) ?
CHO-K1 Ca ag: inactive; CHO-K1 Ca antag: inactive; CHRM1 agonist: inactive; M1 PAM parental: inactive; CHRM1 antagonist: 34; M1 PAM: inactive

How did CC(C)(C)c1ccc(OCCNC(=O)Cc2ccc(F)cc2)cc1 do in these assays?
CHO-K1 Ca ag: inactive; CHO-K1 Ca antag: 27; CHRM1 agonist: inactive; M1 PAM parental: inactive; CHRM1 antagonist: inactive; M1 PAM: inactive

How did CCOc1ccc(NC(=O)CCC(=O)NNC(=O)COc2ccc(C)cc2Br)cc1 do in these assays?
CHO-K1 Ca ag: inactive; CHO-K1 Ca antag: inactive; CHRM1 agonist: inactive; M1 PAM parental: inactive; CHRM1 antagonist: inactive; M1 PAM: inactive

Results for COc1ccccc1NC(=O)CSc1nnc(C2CCCCC2)o1 ?
CHO-K1 Ca ag: inactive; CHO-K1 Ca antag: 24; CHRM1 agonist: inactive; M1 PAM parental: inactive; CHRM1 antagonist: inactive; M1 PAM: inactive

What do the screens show for `COc1ccc(CCNCC(=O)Nc2ccc(OC(F)(F)F)cc2)cc1OC`?
CHO-K1 Ca ag: inactive; CHO-K1 Ca antag: inactive; CHRM1 agonist: inactive; M1 PAM parental: inactive; CHRM1 antagonist: inactive; M1 PAM: inactive

Results for O=C(NC(Cc1ccc2c(c1)OCO2)C(=O)NC(Cc1ccccc1)C(=O)O)c1ccccc1 (centres undefined) ?
CHO-K1 Ca ag: inactive; CHO-K1 Ca antag: 24.7; CHRM1 agonist: inactive; M1 PAM parental: inactive; CHRM1 antagonist: inactive; M1 PAM: inactive

What do the screens show for `CNC(=O)C(=O)NCC1OCCN1S(=O)(=O)c1ccc(OC)c(OC)c1` (centres undefined)?
CHO-K1 Ca ag: inactive; CHO-K1 Ca antag: inactive; CHRM1 agonist: inactive; M1 PAM parental: inactive; CHRM1 antagonist: inactive; M1 PAM: inactive

What do the screens show for `CN1CCCC(OC(=O)CCCCC(=O)OC2CCCN(C)C2)C1` (centres undefined)?
CHO-K1 Ca ag: inactive; CHO-K1 Ca antag: 26; CHRM1 agonist: inactive; M1 PAM parental: inactive; CHRM1 antagonist: inactive; M1 PAM: inactive

What do the screens show for `COc1ccc(NC(=O)CC2(CC(=O)N3CCOCC3)CCCC2)cc1Cl`?
CHO-K1 Ca ag: inactive; CHO-K1 Ca antag: inactive; CHRM1 agonist: inactive; M1 PAM parental: inactive; CHRM1 antagonist: 56.1; M1 PAM: inactive

How did Cc1cc(C)cc(OCC(O)CN2CC(C)OC(C)C2)c1 (centres undefined) do in these assays?
CHO-K1 Ca ag: inactive; CHO-K1 Ca antag: inactive; CHRM1 agonist: inactive; M1 PAM parental: inactive; CHRM1 antagonist: inactive; M1 PAM: inactive

Results for Cc1cc(CN2CCN(CC(=O)Nc3cc(C(F)(F)F)ccc3-n3cncn3)CC2)no1 ?
CHO-K1 Ca ag: inactive; CHO-K1 Ca antag: inactive; CHRM1 agonist: inactive; M1 PAM parental: inactive; CHRM1 antagonist: inactive; M1 PAM: inactive

What do the screens show for `CCNC(=O)COC(=O)c1cc(-c2ccc(OC)cc2)nc2ccccc12`?
CHO-K1 Ca ag: inactive; CHO-K1 Ca antag: inactive; CHRM1 agonist: inactive; M1 PAM parental: inactive; CHRM1 antagonist: 13.7; M1 PAM: inactive

What do the screens show for `O=C1NC2(CCCCCC2)C(=O)N1Cc1ccccc1Br`?
CHO-K1 Ca ag: inactive; CHO-K1 Ca antag: inactive; CHRM1 agonist: inactive; M1 PAM parental: inactive; CHRM1 antagonist: inactive; M1 PAM: inactive

How did O=C(Oc1cccc([N+](=O)[O-])c1)C1CCN(C(=O)c2ccc(F)cc2)CC1 do in these assays?
CHO-K1 Ca ag: inactive; CHO-K1 Ca antag: inactive; CHRM1 agonist: inactive; M1 PAM parental: inactive; CHRM1 antagonist: inactive; M1 PAM: inactive

How did Cc1ccc(C(=O)N2CCN=C2SCc2ccc([N+](=O)[O-])cc2)cc1C do in these assays?
CHO-K1 Ca ag: inactive; CHO-K1 Ca antag: inactive; CHRM1 agonist: inactive; M1 PAM parental: inactive; CHRM1 antagonist: 35.9; M1 PAM: inactive

Results for CN(C)c1ccc(NC(=O)c2sc(SCC(=O)Nc3nccs3)nc2N)cc1 ?
CHO-K1 Ca ag: inactive; CHO-K1 Ca antag: inactive; CHRM1 agonist: inactive; M1 PAM parental: inactive; CHRM1 antagonist: 23.6; M1 PAM: inactive

Results for COC(=O)c1c[nH]c2c1-c1cc(C(=O)OCc3ccccc3)n(S(=O)(=O)c3ccc(C)cc3)c1C(=O)C2=O ?
CHO-K1 Ca ag: inactive; CHO-K1 Ca antag: inactive; CHRM1 agonist: inactive; M1 PAM parental: inactive; CHRM1 antagonist: inactive; M1 PAM: inactive

How did O=C(O)c1ccc(N=Cc2c(O)ccc3oc4c(c23)CCCC4)cc1 do in these assays?
CHO-K1 Ca ag: inactive; CHO-K1 Ca antag: inactive; CHRM1 agonist: inactive; M1 PAM parental: inactive; CHRM1 antagonist: inactive; M1 PAM: inactive

What do the screens show for `COc1ccc(C(C)=O)cc1COC(=O)CNC(=O)c1ccc(Cl)cc1`?
CHO-K1 Ca ag: inactive; CHO-K1 Ca antag: 29.3; CHRM1 agonist: inactive; M1 PAM parental: inactive; CHRM1 antagonist: inactive; M1 PAM: inactive

How did Cc1cccc(Nc2ccncc2S(N)(=O)=O)c1 do in these assays?
CHO-K1 Ca ag: inactive; CHO-K1 Ca antag: inactive; CHRM1 agonist: inactive; M1 PAM parental: inactive; CHRM1 antagonist: inactive; M1 PAM: inactive

Results for O=C(Nc1ccccc1)N(c1ccccc1)C1C=CS(=O)(=O)C1 (centres undefined) ?
CHO-K1 Ca ag: inactive; CHO-K1 Ca antag: inactive; CHRM1 agonist: inactive; M1 PAM parental: inactive; CHRM1 antagonist: inactive; M1 PAM: inactive

Source: PubChem (The Scripps Research Institute Molecular Screening Center)
